# Test results from ChEMBL document CHEMBL1961873, “Compounds: GSK PKIS; Assays: Nanosyn kinase panel” (2012).
# Assays:
# [1] = biological target: Platelet-derived growth factor receptor beta (Homo sapiens) (UniProt P09619); conditions: at 0.1 µM
# [2] = biological target: Platelet-derived growth factor receptor beta (Homo sapiens) (UniProt P09619); conditions: at 1 µM
# [3] = biological target: Tyrosine-protein kinase FRK (Homo sapiens) (UniProt P42685); conditions: at 0.1 µM
# [4] = biological target: Tyrosine-protein kinase FRK (Homo sapiens) (UniProt P42685); conditions: at 1 µM
# [5] = biological target: Protein-tyrosine kinase 2-beta (Homo sapiens) (UniProt Q14289); conditions: at 0.1 µM
# [6] = biological target: Protein-tyrosine kinase 2-beta (Homo sapiens) (UniProt Q14289); conditions: at 1 µM
# [7] = biological target: Proto-oncogene tyrosine-protein kinase receptor Ret (Homo sapiens) (UniProt P07949); conditions: at 0.1 µM
# [8] = biological target: Proto-oncogene tyrosine-protein kinase receptor Ret (Homo sapiens) (UniProt P07949); conditions: at 1 µM
# [9] = test system: Proto-oncogene tyrosine-protein kinase receptor Ret (Homo sapiens), P07949 [V804L]; conditions: at 0.1 µM
# [10] = test system: Proto-oncogene tyrosine-protein kinase receptor Ret (Homo sapiens), P07949 [V804L]; conditions: at 1 µM
# [11] = test system: Proto-oncogene tyrosine-protein kinase receptor Ret (Homo sapiens), P07949 [Y791F]; conditions: at 0.1 µM
# [12] = test system: Proto-oncogene tyrosine-protein kinase receptor Ret (Homo sapiens), P07949 [Y791F]; conditions: at 1 µM
# [13] = biological target: Macrophage-stimulating protein receptor (Homo sapiens) (UniProt Q04912); conditions: at 0.1 µM
# [14] = biological target: Macrophage-stimulating protein receptor (Homo sapiens) (UniProt Q04912); conditions: at 1 µM
# [15] = biological target: Proto-oncogene tyrosine-protein kinase ROS (Homo sapiens) (UniProt P08922); conditions: at 0.1 µM
# [16] = biological target: Proto-oncogene tyrosine-protein kinase ROS (Homo sapiens) (UniProt P08922); conditions: at 1 µM
# [17] = biological target: Proto-oncogene tyrosine-protein kinase Src (Homo sapiens) (UniProt P12931); conditions: at 0.1 µM
# [18] = biological target: Proto-oncogene tyrosine-protein kinase Src (Homo sapiens) (UniProt P12931); conditions: at 1 µM
# [19] = biological target: Tyrosine-protein kinase Srms (Homo sapiens) (UniProt Q9H3Y6); conditions: at 0.1 µM
# [20] = biological target: Tyrosine-protein kinase Srms (Homo sapiens) (UniProt Q9H3Y6); conditions: at 1 µM
# [21] = biological target: Tyrosine-protein kinase SYK (Homo sapiens) (UniProt P43405); conditions: at 0.1 µM
# [22] = biological target: Tyrosine-protein kinase SYK (Homo sapiens) (UniProt P43405); conditions: at 1 µM
# [23] = biological target: Tyrosine-protein kinase Tec (Homo sapiens) (UniProt P42680); conditions: at 0.1 µM
# [24] = biological target: Tyrosine-protein kinase Tec (Homo sapiens) (UniProt P42680); conditions: at 1 µM
# [25] = biological target: Angiopoietin-1 receptor (Homo sapiens) (UniProt Q02763); conditions: at 0.1 µM
# [26] = biological target: Angiopoietin-1 receptor (Homo sapiens) (UniProt Q02763); conditions: at 1 µM
# [27] = biological target: Non-receptor tyrosine-protein kinase TNK1 (Homo sapiens) (UniProt Q13470); conditions: at 0.1 µM
# [28] = biological target: Non-receptor tyrosine-protein kinase TNK1 (Homo sapiens) (UniProt Q13470); conditions: at 1 µM
# [29] = biological target: Activated CDC42 kinase 1 (Homo sapiens) (UniProt Q07912); conditions: at 0.1 µM
# [30] = biological target: Activated CDC42 kinase 1 (Homo sapiens) (UniProt Q07912); conditions: at 1 µM
# [31] = biological target: High affinity nerve growth factor receptor (Homo sapiens) (UniProt P04629); conditions: at 0.1 µM
# [32] = biological target: High affinity nerve growth factor receptor (Homo sapiens) (UniProt P04629); conditions: at 1 µM
# [33] = biological target: BDNF/NT-3 growth factors receptor (Homo sapiens) (UniProt Q16620); conditions: at 0.1 µM
# [34] = biological target: BDNF/NT-3 growth factors receptor (Homo sapiens) (UniProt Q16620); conditions: at 1 µM
# [35] = biological target: NT-3 growth factor receptor (Homo sapiens) (UniProt Q16288); conditions: at 0.1 µM
# [36] = biological target: NT-3 growth factor receptor (Homo sapiens) (UniProt Q16288); conditions: at 1 µM
# [37] = biological target: Tyrosine-protein kinase TXK (Homo sapiens) (UniProt P42681); conditions: at 0.1 µM
# [38] = biological target: Tyrosine-protein kinase TXK (Homo sapiens) (UniProt P42681); conditions: at 1 µM
# [39] = biological target: Non-receptor tyrosine-protein kinase TYK2 (Homo sapiens) (UniProt P29597); conditions: at 0.1 µM;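 further: each value is a mean of the inhibition readings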
# [40] = biological target: Dual specificity protein kinase TTK (Homo sapiens) (UniProt P33981); conditions: at 1 µM;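 further: reported figures are mean TTK inhibition at 1 µM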
# [41] = biological target: Aurora kinase A (Homo sapiens) (UniProt O14965); conditions: at 0.1 µM
# [42] = biological target: Aurora kinase A (Homo sapiens) (UniProt O14965); conditions: at 1 µM
# [43] = biological target: Aurora kinase B (Homo sapiens) (UniProt Q96GD4); conditions: at 0.1 µM
# [44] = biological target: Aurora kinase B (Homo sapiens) (UniProt Q96GD4); conditions: at 1 µM
# [45] = biological target: Aurora kinase C (Homo sapiens) (UniProt Q9UQB9); conditions: at 0.1 µM
# [46] = biological target: Aurora kinase C (Homo sapiens) (UniProt Q9UQB9); conditions: at 1 µM
# [47] = biological target: Serine/threonine-protein kinase 10 (Homo sapiens) (UniProt O94804); conditions: at 0.1 µM
# [48] = biological target: Serine/threonine-protein kinase 10 (Homo sapiens) (UniProt O94804); conditions: at 1 µM
# [49] = biological target: Mitogen-activated protein kinase kinase kinase kinase 2 (Homo sapiens) (UniProt Q12851); conditions: at 0.1 µM
# [50] = biological target: Mitogen-activated protein kinase kinase kinase kinase 2 (Homo sapiens) (UniProt Q12851); conditions: at 1 µM
# [51] = biological target: Mitogen-activated protein kinase kinase kinase kinase 4 (Homo sapiens) (UniProt O95819); conditions: at 0.1 µM
# [52] = biological target: Mitogen-activated protein kinase kinase kinase kinase 4 (Homo sapiens) (UniProt O95819); conditions: at 1 µM
# [53] = biological target: Dual specificity mitogen-activated protein kinase kinase 1 (Homo sapiens) (UniProt Q02750); conditions: at 0.1 µM
# [54] = biological target: Dual specificity mitogen-activated protein kinase kinase 1 (Homo sapiens) (UniProt Q02750); conditions: at 1 µM
# [55] = biological target: Misshapen-like kinase 1 (Homo sapiens) (UniProt Q8N4C8); conditions: at 0.1 µM
# [56] = biological target: Misshapen-like kinase 1 (Homo sapiens) (UniProt Q8N4C8); conditions: at 1 µM
# Aurora kinase B (Homo sapiens), sequence (Q96GD4 whole entry): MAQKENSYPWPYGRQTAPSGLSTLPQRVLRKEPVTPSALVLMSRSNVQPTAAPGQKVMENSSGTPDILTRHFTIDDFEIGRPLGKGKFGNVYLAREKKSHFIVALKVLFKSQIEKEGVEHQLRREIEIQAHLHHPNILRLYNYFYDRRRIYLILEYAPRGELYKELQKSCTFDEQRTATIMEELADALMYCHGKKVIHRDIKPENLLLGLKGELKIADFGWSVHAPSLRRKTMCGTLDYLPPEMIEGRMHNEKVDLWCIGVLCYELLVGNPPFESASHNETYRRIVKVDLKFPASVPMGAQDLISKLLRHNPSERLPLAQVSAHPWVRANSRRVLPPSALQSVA
# Aurora kinase C (Homo sapiens), sequence (Q9UQB9 whole entry): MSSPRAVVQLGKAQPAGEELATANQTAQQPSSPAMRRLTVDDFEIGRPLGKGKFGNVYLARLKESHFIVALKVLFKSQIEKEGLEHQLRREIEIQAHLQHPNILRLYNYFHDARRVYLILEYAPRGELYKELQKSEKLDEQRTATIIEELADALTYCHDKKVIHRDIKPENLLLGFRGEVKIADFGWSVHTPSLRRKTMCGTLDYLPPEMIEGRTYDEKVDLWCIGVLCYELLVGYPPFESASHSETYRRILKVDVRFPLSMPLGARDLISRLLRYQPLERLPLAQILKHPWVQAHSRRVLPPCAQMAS
# Proto-oncogene tyrosine-protein kinase ROS (Homo sapiens), sequence (P08922 whole entry): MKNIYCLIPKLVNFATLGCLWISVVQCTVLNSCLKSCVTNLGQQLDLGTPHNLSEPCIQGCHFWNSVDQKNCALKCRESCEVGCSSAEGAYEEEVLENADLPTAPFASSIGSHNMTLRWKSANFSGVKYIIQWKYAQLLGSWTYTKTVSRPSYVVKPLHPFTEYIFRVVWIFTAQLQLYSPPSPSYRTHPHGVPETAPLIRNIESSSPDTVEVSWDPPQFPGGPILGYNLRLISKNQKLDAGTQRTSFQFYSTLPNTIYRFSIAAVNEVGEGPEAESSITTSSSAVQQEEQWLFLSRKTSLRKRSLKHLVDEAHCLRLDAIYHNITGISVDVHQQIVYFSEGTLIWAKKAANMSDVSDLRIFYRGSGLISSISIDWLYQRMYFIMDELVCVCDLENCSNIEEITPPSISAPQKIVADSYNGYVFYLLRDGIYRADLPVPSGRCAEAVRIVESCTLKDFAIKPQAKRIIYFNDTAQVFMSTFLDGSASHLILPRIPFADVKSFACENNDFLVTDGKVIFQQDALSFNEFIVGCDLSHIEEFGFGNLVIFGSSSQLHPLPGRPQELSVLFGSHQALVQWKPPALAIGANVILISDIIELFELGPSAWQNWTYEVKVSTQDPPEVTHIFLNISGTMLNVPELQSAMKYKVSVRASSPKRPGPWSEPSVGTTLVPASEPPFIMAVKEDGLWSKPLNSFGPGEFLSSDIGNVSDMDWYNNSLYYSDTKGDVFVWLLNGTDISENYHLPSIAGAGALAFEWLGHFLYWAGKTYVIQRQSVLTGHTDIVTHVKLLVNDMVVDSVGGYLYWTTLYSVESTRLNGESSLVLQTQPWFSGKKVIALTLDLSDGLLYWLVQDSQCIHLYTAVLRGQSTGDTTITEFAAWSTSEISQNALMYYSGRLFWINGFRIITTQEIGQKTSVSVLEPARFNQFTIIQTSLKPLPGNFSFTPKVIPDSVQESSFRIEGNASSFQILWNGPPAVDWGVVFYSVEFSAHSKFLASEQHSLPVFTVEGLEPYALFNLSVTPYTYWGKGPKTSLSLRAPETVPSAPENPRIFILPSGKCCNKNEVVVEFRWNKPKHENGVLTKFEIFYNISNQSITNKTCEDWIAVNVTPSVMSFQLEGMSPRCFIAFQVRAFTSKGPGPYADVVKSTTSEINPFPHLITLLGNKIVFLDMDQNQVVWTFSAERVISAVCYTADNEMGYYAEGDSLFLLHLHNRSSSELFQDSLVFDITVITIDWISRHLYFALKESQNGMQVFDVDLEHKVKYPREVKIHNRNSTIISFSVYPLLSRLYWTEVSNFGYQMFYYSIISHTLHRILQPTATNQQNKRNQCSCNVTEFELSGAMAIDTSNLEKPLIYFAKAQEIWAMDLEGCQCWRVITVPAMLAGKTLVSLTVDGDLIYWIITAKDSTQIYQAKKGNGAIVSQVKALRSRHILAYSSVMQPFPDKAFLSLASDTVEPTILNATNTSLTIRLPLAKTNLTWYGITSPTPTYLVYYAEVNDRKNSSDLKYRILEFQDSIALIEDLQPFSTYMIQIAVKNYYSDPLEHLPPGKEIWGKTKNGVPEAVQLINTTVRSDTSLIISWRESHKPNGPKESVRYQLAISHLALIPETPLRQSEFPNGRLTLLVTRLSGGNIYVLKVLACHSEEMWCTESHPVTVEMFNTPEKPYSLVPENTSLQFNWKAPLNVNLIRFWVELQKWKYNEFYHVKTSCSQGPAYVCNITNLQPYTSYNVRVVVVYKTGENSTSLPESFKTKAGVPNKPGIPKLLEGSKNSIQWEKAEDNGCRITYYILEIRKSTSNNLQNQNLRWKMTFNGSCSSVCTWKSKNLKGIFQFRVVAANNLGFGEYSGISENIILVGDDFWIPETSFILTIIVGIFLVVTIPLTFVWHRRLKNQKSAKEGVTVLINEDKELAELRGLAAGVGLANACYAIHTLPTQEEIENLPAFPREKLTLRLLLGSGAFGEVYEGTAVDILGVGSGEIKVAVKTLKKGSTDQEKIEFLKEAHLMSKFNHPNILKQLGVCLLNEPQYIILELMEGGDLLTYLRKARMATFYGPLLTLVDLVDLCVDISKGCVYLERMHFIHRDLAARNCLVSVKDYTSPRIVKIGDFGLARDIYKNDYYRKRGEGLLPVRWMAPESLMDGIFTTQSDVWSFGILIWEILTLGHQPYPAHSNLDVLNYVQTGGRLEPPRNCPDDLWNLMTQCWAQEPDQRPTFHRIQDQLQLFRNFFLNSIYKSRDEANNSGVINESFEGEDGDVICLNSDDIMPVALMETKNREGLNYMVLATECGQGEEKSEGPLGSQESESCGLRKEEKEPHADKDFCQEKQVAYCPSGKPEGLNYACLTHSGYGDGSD
# Tyrosine-protein kinase Tec (Homo sapiens), sequence (P42680 whole entry): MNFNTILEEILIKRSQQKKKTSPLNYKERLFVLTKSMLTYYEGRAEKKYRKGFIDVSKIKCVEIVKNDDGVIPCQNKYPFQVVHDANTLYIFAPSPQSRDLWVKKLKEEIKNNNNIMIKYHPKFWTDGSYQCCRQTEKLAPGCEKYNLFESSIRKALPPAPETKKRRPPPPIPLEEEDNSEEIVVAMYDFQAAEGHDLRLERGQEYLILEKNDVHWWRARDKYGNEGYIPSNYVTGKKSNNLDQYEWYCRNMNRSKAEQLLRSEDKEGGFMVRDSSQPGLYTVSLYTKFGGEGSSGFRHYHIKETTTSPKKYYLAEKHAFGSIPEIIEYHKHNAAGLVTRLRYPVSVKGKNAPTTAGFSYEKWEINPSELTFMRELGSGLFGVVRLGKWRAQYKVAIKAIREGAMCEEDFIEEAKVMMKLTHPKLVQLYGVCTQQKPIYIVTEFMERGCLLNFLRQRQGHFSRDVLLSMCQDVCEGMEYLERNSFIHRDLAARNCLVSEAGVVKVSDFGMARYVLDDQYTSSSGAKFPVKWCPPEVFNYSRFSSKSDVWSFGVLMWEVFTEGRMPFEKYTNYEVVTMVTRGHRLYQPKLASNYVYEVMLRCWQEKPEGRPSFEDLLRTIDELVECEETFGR
# Non-receptor tyrosine-protein kinase TNK1 (Homo sapiens), sequence (Q13470 whole entry): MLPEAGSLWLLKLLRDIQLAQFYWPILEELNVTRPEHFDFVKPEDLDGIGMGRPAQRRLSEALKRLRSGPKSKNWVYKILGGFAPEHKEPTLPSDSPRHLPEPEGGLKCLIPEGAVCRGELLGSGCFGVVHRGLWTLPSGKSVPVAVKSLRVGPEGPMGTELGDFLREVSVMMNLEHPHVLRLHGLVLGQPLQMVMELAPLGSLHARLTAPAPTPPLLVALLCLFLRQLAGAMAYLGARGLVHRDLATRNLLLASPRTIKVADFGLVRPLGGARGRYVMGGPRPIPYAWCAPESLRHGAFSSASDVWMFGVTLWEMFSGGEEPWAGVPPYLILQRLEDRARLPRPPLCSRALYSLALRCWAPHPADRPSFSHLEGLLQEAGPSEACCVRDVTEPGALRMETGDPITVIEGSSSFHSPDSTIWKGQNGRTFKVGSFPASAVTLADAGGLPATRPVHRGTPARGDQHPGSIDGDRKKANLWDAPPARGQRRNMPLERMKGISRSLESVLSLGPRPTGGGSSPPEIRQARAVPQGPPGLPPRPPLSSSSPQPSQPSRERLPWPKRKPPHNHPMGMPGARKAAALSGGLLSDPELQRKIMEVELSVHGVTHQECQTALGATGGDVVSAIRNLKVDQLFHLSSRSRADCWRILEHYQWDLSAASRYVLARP
# Tyrosine-protein kinase FRK (Homo sapiens), sequence (P42685 whole entry): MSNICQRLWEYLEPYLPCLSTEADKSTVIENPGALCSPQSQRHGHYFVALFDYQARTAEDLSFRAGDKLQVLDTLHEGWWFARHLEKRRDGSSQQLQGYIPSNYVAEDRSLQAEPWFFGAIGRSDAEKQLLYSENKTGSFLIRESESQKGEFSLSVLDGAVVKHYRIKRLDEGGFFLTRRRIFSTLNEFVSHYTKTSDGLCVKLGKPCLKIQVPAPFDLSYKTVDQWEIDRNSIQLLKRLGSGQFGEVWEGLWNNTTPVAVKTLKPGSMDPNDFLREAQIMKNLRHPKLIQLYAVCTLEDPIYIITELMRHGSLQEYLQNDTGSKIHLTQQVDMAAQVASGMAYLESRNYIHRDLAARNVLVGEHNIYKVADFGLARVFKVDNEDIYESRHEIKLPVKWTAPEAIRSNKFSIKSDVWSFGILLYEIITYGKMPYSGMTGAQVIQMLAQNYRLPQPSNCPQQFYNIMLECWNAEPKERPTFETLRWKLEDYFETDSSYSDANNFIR
smiles,measurement,setting,value
CNC(=O)Oc1cc(C)c(/C=C/c2cncc(C(=O)NC)c2)c(C)c1,inhibition,[1],8.91%
same,inhibition,[2],49.7%
same,inhibition,[3],2.61%
same,inhibition,[4],13.1%
same,inhibition,[5],10.7%
same,inhibition,[6],6.54%
same,inhibition,[7],-1.48%
same,inhibition,[8],2.54%
same,inhibition,[9],2.06%
same,inhibition,[10],3.32%
same,inhibition,[11],2.2%
same,inhibition,[12],2.71%
same,inhibition,[13],-0.85%
same,inhibition,[14],4.22%
same,inhibition,[15],9.53%
same,inhibition,[16],13.7%
same,inhibition,[17],5.94%
same,inhibition,[18],49.2%
same,inhibition,[19],4.13%
same,inhibition,[20],19.3%
same,inhibition,[21],-1.41%
same,inhibition,[22],-0.86%
same,inhibition,[23],8.66%
same,inhibition,[24],39.1%
same,inhibition,[25],-0.08%
same,inhibition,[26],3.57%
same,inhibition,[27],1.27%
same,inhibition,[28],14.6%
same,inhibition,[29],0.99%
same,inhibition,[30],6.77%
same,inhibition,[31],1.04%
same,inhibition,[32],-0.56%
same,inhibition,[33],1.03%
same,inhibition,[34],0.99%
same,inhibition,[35],-0.56%
same,inhibition,[36],2.73%
same,inhibition,[37],13.4%
same,inhibition,[38],34.7%
same,inhibition,[39],-4.14%
same,inhibition,[40],8.09%
same,inhibition,[41],2.77%
same,inhibition,[42],4.58%
same,inhibition,[43],0.2%
same,inhibition,[44],1.25%
same,inhibition,[45],0.65%
same,inhibition,[46],9.48%
same,inhibition,[47],5.93%
same,inhibition,[48],16.9%
same,inhibition,[49],0.92%
same,inhibition,[50],5.49%
same,inhibition,[51],3.12%
same,inhibition,[52],8.96%
same,inhibition,[53],2.97%
same,inhibition,[54],4.15%
same,inhibition,[55],3.2%
same,inhibition,[56],7.01%
